Source: PubChem (Paczesny and Yang Labs, IUPUI and University of Michigan)
ST2 IL33 inh – inhibitors of human ST2 (IL1RL1) binding to IL-33, primary screen, biochemical, AlphaLISA; inhibition, % for hits at 17 µM; AlphaLISA ST2-Fc/biotin-IL-33 interaction, 1 h; 78,000 compounds, 2.3% hits; Interleukin-1 receptor-like 1 (Homo sapiens), Q01638; AID 1259354, 2018; in the data active = inhibition above about 30%
Starred values were filed as active, the others as inactive; i = inactive; ! = not confirmed by another sample. The sample as a whole holds a higher share of hits than the screen did.

SMILES | ST2 IL33 inh
CN(Cc1ccc(Sc2nncn2C)o1)C1CCCN(Cc2ccccc2F)C1 (stereo not drawn) | i
COc1ccc(/C=C2\N=C(c3cccc([N+](=O)[O-])c3)OC2=O)cc1 | i
COc1ccc(S(=O)(=O)NCCSc2ccccn2)cc1Br | i
O=C(Nc1ccc(Br)cc1)c1cc(-c2ccc(Cl)cc2)on1 | i
CN(C(=O)N1c2ccccc2Sc2ccccc21)c1ccccc1 | i
CCSC1=N/C(=C\c2ccc(C(=O)O)cc2)C(=O)S1 | i
CN1C[C@@H](NC(=O)c2ccccc2)C[C@H]1c1nc(-c2ccc(F)cc2)no1 | i
CCOc1ccccc1OCCOc1ccccc1C=O | i
COC(=O)c1cc2c(cc1NC(=O)c1ccc3c(Cl)c4c(nc3c1)CCCC4)OCO2 | i
CN(Cc1ccccc1)c1ncc(S(C)(=O)=O)c(C2CCCNC2)n1 (stereo not drawn) | i
CN1C(=O)c2ccc(F)cc2C1=O | i
CC1=NN(c2ccc(Cl)c(Cl)c2)C(=O)/C1=C/c1ccc(C)c([N+](=O)[O-])c1 | i
Cc1ccc(N=c2oc3ccc(Br)cc3cc2C(N)=O)cc1 | i
CCCC(O)=C1C(=O)CC(C)(C)CC1=Nc1nc2ccccc2[nH]1 | i
COc1ccc(N/C=C(\C#N)c2nc(-c3cc4cc([N+](=O)[O-])ccc4oc3=O)cs2)c(OC)c1 | i
CCC1=NOC(CNc2cc(C(C)C)nc(C)n2)C1 (stereo not drawn) | i
CC1CCCC(NC(=O)CN2C(=O)/C(=C/c3ccccc3F)Sc3ccccc32)C1C (stereo not drawn) | 32.0%*
O=C(c1ccc([N+](=O)[O-])cc1)c1ccc(Cl)c(Cl)c1 | 58.0%*
CCOc1ccc(C(=O)Nc2ccc(Nc3nc(C)cc(Nc4ccc(OC)cc4)n3)cc2)cc1 | 30.0%*
CC1CC(=O)C2=C(C1)OC(N)=C(C#N)C2c1ccco1 (stereo not drawn) | i
Cc1ccc(N2C(=O)CSC2c2ccccc2Cl)cc1 (stereo not drawn) | 32.0%*
OCCNc1ncnc2oc(-c3ccccc3)c(-c3ccccc3)c12 | 35.0%*
CCC(C)Oc1ccc(/C=C2/NC(=O)NC2=O)cc1Cl (stereo not drawn) | i
CC(C)C(NS(=O)(=O)c1ccc2c(c1)oc(=O)n2C)C(=O)NC1CCCCCC1 (stereo not drawn) | i
CCCn1cnc2c(cnn2-c2ccc(F)cc2)c1=O | i
SMILES | ST2 IL33 inh
CC(C)C(C)N(Cc1ccco1)C(=O)c1cnc2ccccn2c1=O (stereo not drawn) | i
CC1=C(C#N)c2nc(N)c(C#N)c(C)c2/C1=C\c1cccc([N+](=O)[O-])c1 | i
COc1ccc(CCC(=O)NCCc2cccc(Cl)c2)cc1 | i
Cc1ccc(C(=O)N2NC(c3ccccc3F)C3C(=O)N(c4ccc(C)cc4)C(=O)C32)cc1 (stereo not drawn) | i
O=C(NCCCN1CCOCC1)N1c2ccccc2Sc2ccccc21 | i
CCc1ccc(-c2nc(SCC(=O)NCc3ccco3)c(-c3ccc(F)cc3)[nH]2)cc1 | i
COCCC(=O)NC1CCCN(CCc2ccccc2)C1 (stereo not drawn) | i
CCN(CC)c1ccc(N=Cc2cccc(OC)c2O)cc1 | 94.0%*
COc1ccccc1-n1c(SCC(=O)Nc2ccccc2)nc2c(c1=O)SCC2 | 35.0%*!
Cc1cccc(C(=O)N2CCC(C(Cc3ccccc3)N(C)C(=O)c3ccsc3)CC2)c1C (stereo not drawn) | i
Cc1cccc(N2CCN(S(=O)(=O)c3c(C)n[nH]c3C)CC2)c1C | i
CNC1CCN(C(=O)c2cccc(NCc3ccc(F)cc3)c2)CC1 | i
CS(=O)(=O)NC1CCCCCCC1 | i
CN1CCN(C2CC(=O)N(c3ccc(Cl)cc3)C2=O)CC1 (stereo not drawn) | i
N#C/C(=C/c1ccccc1Cl)c1nc(-c2ccccc2)cs1 | 65.0%*
CC1(C)CC(=O)C2=C(C1)OC(N)=C(C#N)C2c1ccc(Br)s1 (stereo not drawn) | i
COc1ccc(CC(=O)Nc2cc(N3CCCS3(=O)=O)ccc2OC)cc1 | i
O=C(c1n[nH]c(=O)c2ccccc12)N1CCC2(CCCN(Cc3ccc(F)c(F)c3)C2)C1 (stereo not drawn) | i
O=c1cc(-c2ccccc2)c2ccc(O)cc2o1 | i
O=[N+]([O-])c1cccnc1NCc1ccccc1 | 39.0%*
CC(C(=O)N1CCN(c2cccc(Cl)c2)CC1)N1C(=O)c2ccccc2C1=O (stereo not drawn) | i
COc1ccc(Cl)cc1/C=C1\C(=O)N(c2ccc(Cl)c(C(=O)O)c2)N=C1C | 74.0%*
O=C1c2cccc([N+](=O)[O-])c2C(=O)N1c1nc(-c2ccccc2)cs1 | i
